# Screening results from PubChem BioAssay.
# The list is not random: actives were taken first. Their share in the collection is about 1.3%.
# PKM2 act = PKM2 (human) enzyme activation | Potency, µM (titrated, usually from 57.5 µM), for the others: at the highest dose activation, hits mostly activators | purified PKM2, Kinase-Glo ATP luminescence, activation; response scale: 0% is enzyme alone, no compound | P14618 | actives 0.34% (n = 260,000); further: potency means the concentration at half of the fitted maximal effect; on the % scale 0 is the no-effect control and ±100 the full control effect; nearly all actives have a fitted effect of over 55% in size
# Target sequence (P14618 whole entry, looked up): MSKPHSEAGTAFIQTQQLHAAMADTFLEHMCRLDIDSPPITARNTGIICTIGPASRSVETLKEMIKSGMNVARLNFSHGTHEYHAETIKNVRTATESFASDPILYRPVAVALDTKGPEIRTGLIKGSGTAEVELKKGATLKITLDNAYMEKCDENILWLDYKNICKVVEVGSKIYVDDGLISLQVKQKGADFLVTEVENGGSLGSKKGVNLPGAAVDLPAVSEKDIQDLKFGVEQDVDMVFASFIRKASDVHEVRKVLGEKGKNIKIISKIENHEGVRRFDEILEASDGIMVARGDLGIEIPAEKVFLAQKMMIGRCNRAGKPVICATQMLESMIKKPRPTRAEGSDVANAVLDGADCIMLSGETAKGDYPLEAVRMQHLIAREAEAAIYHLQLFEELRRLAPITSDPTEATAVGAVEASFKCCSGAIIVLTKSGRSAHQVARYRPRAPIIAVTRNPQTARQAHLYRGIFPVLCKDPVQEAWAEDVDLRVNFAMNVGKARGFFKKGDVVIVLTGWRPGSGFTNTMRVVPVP
#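 Purified hPK-M2 (>95%) run at intermediate activity with 0.1 mM ADP and 0.5 mM PEP in 50 mM imidazole pH 7.2, KCl, MgCl2; 1 h room temperature. ATP formed read by Kinase-Glo luminescence; normalized to uninhibited and no-enzyme controls.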
# BRCA1 expr up = BRCA1 expression activation; actives 1.1% (n = 380,000); MCF7-BRCA1-FFLuc reporter, luminescence, 48 h; response scale: scaled: vehicle 0%, 10 µM genistein 100%; Potency, µM (titrated, usually from 46.1 µM), inactives show at the highest dose activation, hits mostly activators; AID 624202; further: potency means the concentration at half of the fitted maximal effect; nearly all actives have a fitted effect of over 80% in size
#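 Luminescence from a BRCA1-driven firefly luciferase in MCF7 cells was read after 48 h compound exposure at 37 C. Data normalized against DMSO and a 10microM genistein activation control, then curve-fitted across the titration.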
# Anesthetic bind = binds horse apoferritin like a general anesthetic | actives 0.074% (n = 350,000) | AID 485281 | apoferritin/1-aminoanthracene competitive binding, fluorescence | P02791 | Potency, µM (top dose mostly 77.5 µM), without a hit: at the top dose activity change, negative = displacement, usual class: inhibitors; further: potency means the concentration at half of the fitted maximal effect; on the % scale 0 is the no-effect control and ±100 the full control effect; nearly all actives have a fitted effect of over 20% in size
# Target sequence (P02791 2-175 limits assumed): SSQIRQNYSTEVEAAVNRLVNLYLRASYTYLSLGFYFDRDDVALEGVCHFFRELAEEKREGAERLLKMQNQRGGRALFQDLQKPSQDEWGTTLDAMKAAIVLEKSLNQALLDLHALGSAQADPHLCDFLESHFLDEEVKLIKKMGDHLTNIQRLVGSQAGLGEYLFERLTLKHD
#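 Horse-spleen apoferritin (10 uM) in 50% saturated 1-aminoanthracene in PBS was incubated 10 min at room temperature with compound. Fluorescence (ex 380, em 535 nm) was normalized to free and bound 1-AMA, with concentration-response fitted by a four-parameter Hill equation.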
# IL-2 act = IL-2 activation; IL-2 activation reporter assay, cell-based qHTS; stimulated with anti-CD3/CD4/CD28 beads; in transgenic mouse T cells; activation, % (series mostly up to about 46 µM); actives 0.065% (n = 360,000); AID 652025; in the data active means activation above about 50%; inconclusive means mostly about 30% to 49%; further: 0% is about no effect
#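 Readout: EGFP and DsRed signals by fluorescent plate cytometry. Unstimulated transgenic mouse T cells received compound 60 min before antibody-bead stimulation, then incubated 18 h at 37 degrees C.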
# a7 integrin act = integrin-mediated muscular dystrophy alleviation activation; alpha7betagal myoblasts, beta-gal FDG fluorescence, 48 h; Potency, µM (titrated, usually from 38.3 µM), inactives show at the highest dose activation, hits mostly activators; actives 0.064% (n = 350,000); AID 624291;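 further: potency means the concentration at half of the fitted maximal effect; 100% = response of the positive control SU9516; nearly all actives have a fitted effect of over 60% in size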
#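 alpha7betagal+/- myoblasts (passage 13, 250/well) treated 48 h at 37C with compounds at 1:260 dilution of DMSO stock. Lysed, then beta-galactosidase activity read as FDG fluorescence (ex 480/em 540) after 30 min, with pre-read for autofluorescence.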
# Numbers without * were called inactive; u = inconclusive; x = no result given; [ ] = another dose, or the depositor's remark. Unless noted, the call rests on the fitted dose curve; in most records, active means well fitted curve in the direction sought with a large enough effect; inconclusive means small, poorly fitted or top-dose-only effect, or another doubt; inactive means no such curve, though single readings can be large; an effect the other way counts as inactive or inconclusive.
SMILES,PKM2 act,BRCA1 expr up,Anesthetic bind,IL-2 act,a7 integrin act
C[n+]1ccc(/C=C/c2ccc(C=S)cc2)c2ccccc21,x,-73%,x,x,x
CCn1cnc2cc(NCc3ccccc3Cl)ccc21,x,u,-16%,-5,-41%
Cc1ccc(NC(=S)N/C(=N/S(=O)(=O)c2ccccc2)c2ccccc2)cc1,0%,13µM*,-23%,-3,-16%
CNS(=O)(=O)c1cn(CC(=O)N2CCN(c3ccc(Cl)cc3)CC2)cc1S(=O)(=O)NC,x,x,28%,x,x
COc1ccc(NC(=O)c2sc3nc[nH]c(=O)c3c2C)cc1Cl,x,x,-5%,x,x
O=C(Nn1cnnc1)C(c1ccccc1)c1ccccc1,32µM*,-17%,0%,-2,-14%
COc1ccc(OC2C(O)COC2/C=C/C#Cc2ccccc2)cc1 (stereo not given),x,x,-15%[15.3 µM],x,x
COc1ccc(OCCC(=O)N2CCCCC2)cc1,-2%,11µM*,-1%,1,-13%
Fc1cccc2sc(Nc3nnc(-c4ccccc4)o3)nc12,-5%,-66%,1%,1,-23%
FC(F)(F)c1cccc(-n2cccc2/C=N/n2cnnc2)c1,20µM*,-3%,-11%,0,-8%
CS(=O)(=O)Cc1cccc(C(=O)NN(c2ccccc2)c2ccccc2)c1,-7%,-6%,-12%,0,13µM*
COc1ccc(Cl)cc1NC(=O)CCS(=O)(=O)c1cccc2nonc12,x,-22%,1%,x,x
N/C(=N\OC(=O)Cc1cccs1)c1ccccc1,1%,76%,u,0,0%
Cn1c(SCCCC(=O)c2ccc(F)cc2)nnc1-c1ccncc1,-12%,-21%,-8%,-1,-21%
CCCCSc1nnc(-c2c[nH]c3ccccc23)n1C,3%,u,u,-1,22%
C/C(=C\C(=O)O)C(=O)Nc1nccs1,2%,-5%,-10%,-4,10%
COc1ccc(N=C2C(=S)N(c3ccc(OC)cc3)C(=NS(=O)(=O)c3ccccc3)N2c2ccccc2)cc1,x,3.5µM*,x,-1,14%
COC(=O)c1c(-c2cccs2)csc1NC(=O)c1cc(OC)c(OC)c(OC)c1,x,x,7%,x,x
O=C(OCc1ccccc1)N1CCN(/[N+]([O-])=N/Oc2ccc([N+](=O)[O-])cc2[N+](=O)[O-])CC1,x,0%,x,x,x
O=C(c1ccncc1)N1N=C(c2ccc(Br)cc2)CC1c1ccccc1O (stereo not given),7.9µM*,-73%,u,0,-27%
C/C(=N/NC(=O)CNC(=O)/C=C/c1ccco1)c1ccc(Cl)cc1,25µM*,-36%,u,0,-9%
CCc1sc(C(C2C(=O)CC(C)(C)CC2=O)C2C(=O)CC(C)(C)CC2=O)cc1[N+](=O)[O-],22µM*,-70%,u,-3,-17%
O=C(CNC(=O)c1ccccc1F)Nc1ccc2c(c1)OCO2,x,7.9µM*,x,-1,u
COc1cc(-c2nnc(SCCOc3ccc(Cl)cc3C)o2)cc(OC)c1OC,x,x,-6%,x,x
Cc1cc(OC(C)C)c2c(-c3ccccc3)cc(=O)oc2c1,-4%,-38%,18µM*,0,26%
SMILES,PKM2 act,BRCA1 expr up,Anesthetic bind,IL-2 act,a7 integrin act
Cn1c(Cn2cnc3ccccc32)nc2ccccc21,u,-23%,-7%,2,14%
Cc1nc(C(C)NC(=O)c2cc(COc3ccc(C)c(C)c3)on2)c(C)s1 (stereo not given),x,5.6µM*,-39%,-1,31%
CCSc1nncn1/N=C/c1ccc(OC)c(OC)c1,-1%,22%,-4%,4,5%
Clc1ccc(-c2cnnc(-c3ccccn3)n2)cc1,x,u,x,1,23%
CN1[C@@H]2CC[C@H]1CC(OC(=O)[C@@H](CO)c1ccccc1)C2 (stereo not given in full),x,x,12%[29.3 µM],x,x
CC(=O)c1cccc(NC(=O)COc2ccccc2C(=O)Nc2ccccc2)c1,x,-5%,x,x,x
O=C(CSc1nccn1-c1ccccc1)Nc1nc2ccccc2s1,x,11µM*,-7%,x,x
CCOc1ccc(Nc2c3ccccc3nc3ccccc23)cc1,-1%,-22%,1%,-2,-52%
O=C(c1ccccc1)N1N=C(c2ccccc2)CC1c1ccccc1O (stereo not given),0%,-45%,-18%,-3,4%
COc1ccc(C(=O)Nc2ccccc2C(N)=O)cc1,-32%,6.3µM*,-9%,0,4%[7.66 µM]
CCOC(=O)c1c(NC(=O)c2ccc(S(=O)(=O)N(CCOC)CCOC)cc2)sc2c1CC(C)(C)NC2(C)C,x,x,-12%,x,x
Cc1cccc(OCC2=NS(=O)(=O)c3ccccc3N2)c1,17%,11µM*,-20%,-3,-7%
COc1ccc(C(=O)Nc2ccc(N3CCCCC3)cc2)cc1Br,-15%,3.5µM*,5%,1,-19%
CCOc1ccc2cc(C(=O)c3ccccc3)c(=O)oc2c1,4%,10µM*,1%,-1,-2%
CCOc1ccc(Nc2nc3ccccc3n2C)cc1,x,2.5µM*,x,-3,23%
O=C(c1cccc(Cl)c1Cl)N(Cc1ccco1)Cc1cccs1,x,-18%,x,x,x
C/C(=N\NC(=O)c1c(Cl)cnn1C)c1cccc(NC(=O)C(C)C)c1,0%,17%,0%,0,15%
COC(=O)C(NC(=O)CCc1nnc2ccc(N3CCCCC3)nn12)C(C)C (stereo not given),x,11µM*,-4%,-1,-6%
COc1ccc(C(=O)/C=C/Nc2cc(C)on2)cc1,2%,3.2µM*,-3%,0,14%
O=C(c1ccc(CSc2ccc(Cl)cc2)cc1)N1CCOCC1,3%,63%,u,0,-44%
c1cncc(-c2nn3c(Cn4cnc5ccccc54)nnc3s2)c1,u,13%,-9%,0,27%
CN(C(=O)c1cc(-c2ccccc2)on1)C1CCCCC1,1%,1.6µM*,2%,0,6%
COc1cc(OC)c(/C=C/c2cc3ccccc3c[n+]2C)c(OC)c1,x,-42%,x,x,x
Cc1ccc(-n2nnnc2SCn2nnc3ccccc3c2=O)cc1,20%,u,u,0,-23%
CCCS(=O)(=O)NCCc1sc2nc(-c3ccc(F)cc3)nn2c1C,x,x,-8%,x,x
COc1ccc(S(=O)(=O)N2CCN(C(=O)COc3ccccc3)CC2)cc1,14µM*,-40%,-2%,-1,13%
CCOc1ccc(CNc2ccc(CNc3ncn[nH]3)cc2)cc1,0%,-2%,-9%,0,13%
O=C(NCC1CC1)c1ccc2c3n(nc2c1)-c1ccc(Cl)cc1CO3,x,2.5µM*,x,0,-9%
CCOc1ccc(N=Nc2c(N)[nH][nH]c2=O)cc1,-25%,5µM*,5%,1,19%
Cn1c(SCCOc2ccccc2Cl)nnc1-c1cccs1,-1%,49%,2%,-4,-17%
